Data taken from PMC4336329 (PLoS ONE, 2015).
Hit rate of the full screen: of about 310,000 compounds, about 2,200 (0.71%) showed an effect of 50% or more. Effects have a minus sign here. The list comes from a sample in which strong results are over-represented; it also holds similar structures and randomly drawn compounds.

molecular target: human ether-à-go-go-related gene (hERG) potassium channel (human, UniProt Q12809); experiment: primary screen, population patch clamp on CHO cells stably expressing hERG; higher = less effect of the substance
Sequence (Q12809 whole entry, looked up): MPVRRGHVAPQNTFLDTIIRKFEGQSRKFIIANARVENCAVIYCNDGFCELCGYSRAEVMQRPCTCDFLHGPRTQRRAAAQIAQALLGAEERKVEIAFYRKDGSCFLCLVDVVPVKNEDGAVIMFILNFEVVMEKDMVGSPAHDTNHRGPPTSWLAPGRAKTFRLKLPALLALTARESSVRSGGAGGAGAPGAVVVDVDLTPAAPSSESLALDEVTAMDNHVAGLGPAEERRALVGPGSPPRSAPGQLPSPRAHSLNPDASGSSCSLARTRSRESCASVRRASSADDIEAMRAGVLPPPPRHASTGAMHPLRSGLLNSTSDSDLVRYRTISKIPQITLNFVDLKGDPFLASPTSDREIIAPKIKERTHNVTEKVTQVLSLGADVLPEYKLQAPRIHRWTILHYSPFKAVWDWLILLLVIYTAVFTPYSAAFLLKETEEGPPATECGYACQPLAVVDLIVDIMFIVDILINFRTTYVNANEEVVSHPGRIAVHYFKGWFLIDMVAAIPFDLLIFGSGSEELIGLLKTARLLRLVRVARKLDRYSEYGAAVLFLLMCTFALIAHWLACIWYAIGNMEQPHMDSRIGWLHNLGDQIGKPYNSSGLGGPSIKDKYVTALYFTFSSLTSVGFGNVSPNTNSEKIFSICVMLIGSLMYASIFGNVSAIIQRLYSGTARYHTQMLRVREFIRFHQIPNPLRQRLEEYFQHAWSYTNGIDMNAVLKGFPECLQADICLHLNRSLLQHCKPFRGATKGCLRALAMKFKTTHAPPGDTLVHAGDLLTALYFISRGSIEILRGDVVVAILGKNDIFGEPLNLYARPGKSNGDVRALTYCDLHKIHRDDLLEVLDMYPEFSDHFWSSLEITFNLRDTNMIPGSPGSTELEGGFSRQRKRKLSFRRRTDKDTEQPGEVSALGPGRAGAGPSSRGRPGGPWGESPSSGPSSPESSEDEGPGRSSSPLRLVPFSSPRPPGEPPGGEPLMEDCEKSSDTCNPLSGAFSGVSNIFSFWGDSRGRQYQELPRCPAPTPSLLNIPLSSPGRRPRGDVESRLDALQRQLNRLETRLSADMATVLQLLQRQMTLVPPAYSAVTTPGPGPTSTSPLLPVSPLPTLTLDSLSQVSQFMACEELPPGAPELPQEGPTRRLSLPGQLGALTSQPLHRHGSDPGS

Compound | hERG current change (%, negative = inhibition) at 1uM
CCN1/C(=C/c2ccc3cccc(C)c3[n+]2CC)Sc2ccccc21.[I-] | -76.4%
Cc1ccc(OCCNC(=O)c2ccc(NC(=O)CC3SC(N4CCCC4)=NC3=O)cc2)cc1 (stereo not shown) | -6.94%
COc1ccc(S(=O)(=O)N2CCOCC2)cc1NC(=O)CCc1cc(OC)c(OC)c(OC)c1 | 2.32%
COC(=O)C1=C(O)C(C(=O)OC)C(c2ccc(C)cc2)C(C#N)(C#N)C1c1ccc(C)cc1 (stereo not shown) | 6.75%
COc1ccc(C2SCC(=O)N2CCc2ccc(OC)c(OC)c2)cc1 (stereo not shown) | -1.68%
CCOC(=O)C1CCCN(C/C=C/c2ccccc2[N+](=O)[O-])C1 (stereo not shown) | -42.6%
CC(=O)Nc1ccc(CN2CCCC(C(=O)c3cccc(C(F)(F)F)c3)C2)cc1 (stereo not shown) | 7.86%
CCOC(=O)C1(CCOc2ccccc2)CCN(Cc2cccc(-n3cccn3)c2)CC1 | -68.5%
Cc1c(C(=O)Nc2ccc(S(=O)(=O)N(C)C3CCN(C)CC3)cc2)oc2ccccc12 | 3.99%
O=C(O)c1ccccc1NS(=O)(=O)c1ccccc1C(F)(F)F | 5.14%
Cc1cccc(OCC(=O)NC(=S)Nc2ccc(S(=O)(=O)NC3CCCCC3)cc2)c1 | 11.2%
O=C(CN1CCN(c2ccc(Cl)cc2)CC1)c1ccc2c(c1)OCO2 | 1.86%
CC(C)c1ccc(NC(=O)c2ccc3c(c2)C(=O)N(Cc2cccnc2)C3=O)cc1 | 8.25%
Cn1c(=O)n(C)c2cc(NC(=O)CSc3nnc(-c4ccccc4O)n3-c3ccccc3)ccc21 | 6.95%
CCOCCCN(C)C1CCN(C(=O)c2oc3ccccc3c2NC(=O)c2cccc([N+](=O)[O-])c2)CC1 | -86%
CCN1c2ccccc2-c2nc3ccccc3n2C1c1cccs1 (stereo not shown) | 4.28%
CCn1c(SCC(=O)Nc2nc(C)c(C)s2)nnc1-c1cccs1 | -62.5%
CC(=O)Nc1ccc(S(=O)(=O)N2CCN(c3nc(C)cc(C)n3)CC2)cc1 | 14.9%
COc1cccc(CN2CCN(Cc3cc(OC)c(OC)cc3[N+](=O)[O-])CC2)c1.O=C(O)C(=O)O | -18.5%
Cc1ccc(CSCCNS(C)(=O)=O)cc1 | 10.9%
O=C(NNS(=O)(=O)c1ccc(F)cc1)c1ccccc1O | 13.6%
COc1ccc(CCn2c(=N)c(C(=O)NCC3CCCO3)cc3c(=O)n4cccc(C)c4nc32)cc1 (stereo not shown) | -88.1%
CCc1ccc2[nH]c(=O)c(CN(CCN(CC)CC)C(=O)NC3CCCCC3)cc2c1 | -51.5%

Compound | hERG current change (%, negative = inhibition) at 1uM
CN(C)CCNc1oc(COc2cccc(Cl)c2)nc1C#N | -4.66%
O=C(OCc1cccc(Cl)c1)c1cc([N+](=O)[O-])ccc1N1CCOCC1 | -5.04%
O=C(c1ccco1)N1CCN(C(=O)C2CC(c3ccc(F)cc3)=NO2)CC1 (stereo not shown) | -59.7%
Cn1nc2c(c1C(=O)N1CCCC(C(=O)c3cc(F)ccc3F)C1)CCCC2 (stereo not shown) | 10.8%
CCOc1ccccc1N1CCN(C(=O)c2cc(-c3cc(OC)ccc3OC)nc3ccccc23)CC1 | 8.96%
O=C(c1cc2ccccc2oc1=O)N1CCN(CCc2ccccc2)CC1 | -60.4%
O=C(N1CCC(n2nc(-c3ccccc3)oc2=O)CC1)C1(c2ccc(Cl)cc2)CC1 | 7.63%
CCCn1ncc(CN2CCC(C(=O)Nc3cccc(-c4cccc(F)c4)c3)CC2)c1C | -60.6%
O=S(=O)(Nc1ccc(N2CCOCC2)cc1)c1cc(Cl)ccc1Cl | 7.82%
N#Cc1nc(-c2ccc(F)cc2)oc1NCc1cccc2c1OCO2 | 13.6%
Cc1noc(N)c1C(=O)Nc1ccc(C(C)(C)C)cc1 | -5.42%
COc1cccc(OC)c1C(=O)Nc1nc2ccc([N+](=O)[O-])cc2s1 | 16.1%
CCCCN(CC)C(=O)Cc1ccccc1OC | 18%
CC1(c2cnc(Nc3ccccc3)s2)CCC(=O)O1 (stereo not shown) | 11.7%
Nc1nc(CN2CCN(C(c3ccccc3)c3ccccc3)CC2)nc(Nc2ccccc2)n1 | 10.2%
COc1ccc(CCNC(=O)c2ccc3nc(N4CCOCC4)sc3c2)cc1OC | 4.99%
CCNC(=O)OCCC12CC3CC(CC(C3)C1)C2 | 11.6%
COc1cccc(CC2(CO)CCCN(Cc3ccccc3Cl)C2)c1 (stereo not shown) | -12.5%
O=C(Nc1ccccc1Cl)c1ccc(S(=O)(=O)NCC2CCCO2)cc1 (stereo not shown) | -7.62%
CC(OC(=O)c1cccc(-n2cnnn2)c1)c1nc2ccccc2c(=O)[nH]1 (stereo not shown) | 7.2%
O=c1oc2ccc(Cl)cc2cc1-c1ccccc1 | 16.1%
CCn1c(=O)c(C(=O)CN2CCOCC2)c(N)n(Cc2ccccc2)c1=O | -0.674%
COc1ccc(S(=O)(=O)N2CCC(N3CCN(Cc4ccccc4)CC3)CC2)cc1.O=C(O)C(=O)O | -14.4%

Compound | hERG current change (%, negative = inhibition) at 1uM
CC(=O)N1CCN(c2ccccc2NC(=O)c2ccc(-c3cccc([N+](=O)[O-])c3)o2)CC1 | -81.6%
O=C(CN(C1CCCCC1)S(=O)(=O)c1ccccc1)NCc1cccnc1 | 5.52%
CC(=O)Nc1cccc(C(=O)OCC(=O)NC(C)c2ccc(F)cc2)c1 (stereo not shown) | 16.1%
Cc1ccc(CNC(=O)[C@H](C)NC(=O)C2CCN(C(=O)[C@@H](N)CC(C)C)CC2)cc1 | 6.77%
Cl.c1ccc(CNc2nc(NCc3ccccc3)c3ccccc3n2)cc1 | 16.8%
CC(C)CSc1nc2ccccc2[nH]1 | 13%
COCCN1C(=O)C(=O)/C(=C(/O)c2ccc(S(=O)(=O)N3CCCCC3)cc2)C1c1ccc(OC)cc1 (stereo not shown) | 11.9%
CCN1CCCC1CNC(=O)c1cc2cc(F)ccc2[nH]1 (stereo not shown) | -53.8%
O=C(CCCCCn1c(=O)[nH]c2ccccc2c1=O)NCCCN1CCN(c2ccccc2F)CC1 | -84.6%
COc1ccc(/C=C/c2c([N+](=O)[O-])c(=O)n(C)c(=O)n2C)cc1OC | 5.36%
CCc1cc2c(NCCO)ncnc2s1 | 14.1%
CC(Oc1cc2oc(=O)c3c(c2cc1Cl)CCC3)C(=O)NCCCN1CCOCC1 (stereo not shown) | 13.3%
OCCC1CN(C2CCN(c3ccccc3F)CC2)CCN1Cc1ccccc1 (stereo not shown) | -1.66%
CC1CCN(CCc2nc3cc(NC(=O)COc4ccccc4)ccc3n2C)CC1 | -33.9%
Cc1c(C(=O)OC2CCCCC2)sc2nc[nH]c(=O)c12 | 16%
Cc1cnc(C(=O)NNC(=O)c2ccc(Br)cc2)cn1 | 2.55%
CCc1ccc(-c2nc(CN3CCC(C(=O)NCc4ccco4)CC3)c(C)o2)cc1 | -51.1%
Cc1ccc(S(=O)(=O)N2CCN(C3CCN(Cc4ccccc4)CC3)CC2)cc1.O=C(O)C(=O)O | -75.3%
Cl.O=C(NCCN1CCCC1)c1ccc(Cl)cc1Cl | 16.6%
COC(=O)C(NC(C)=O)(Nc1ccc(Br)cn1)C(F)(F)F (stereo not shown) | 6.68%
O=C(CN1CCCC1=O)NC1C2CC3CC(C2)CC1C3 (stereo not shown) | 9.69%
CCc1ccc2oc(=O)cc(CN3CCN(Cc4ccccc4)CC3)c2c1 | -17.6%
CCc1ccc(CN2CCC(N3CCC(C(=O)N4CCCC4)CC3)CC2)o1 | -28.3%

Compound | hERG current change (%, negative = inhibition) at 1uM
O=C1NC(=O)C(CCc2ccncc2)(CCc2ccncc2)C(=O)N1CCc1ccccc1 | -23.1%
CC1=NN(c2ccc(C(=O)O)cc2)C(=O)/C1=C/c1ccc(-c2ccccc2F)o1 | 15.2%
Cc1cc(C)c(-c2cc(C(F)(F)F)no2)c(=O)[nH]1 | 12.2%
Cc1cccc2sc(N(CCCN(C)C)C(=O)COc3ccc(Cl)cc3)nc12.Cl | -6.98%
Cc1cc(C(=O)N2CCCC(N3CCN(c4cccc(Cl)c4)CC3)C2)no1 (stereo not shown) | 10.5%
CCn1c(/C(C#N)=N/O)nc2ccccc21 | 6.1%
CCC(=O)Nc1cccc(C(=O)Nc2nccs2)c1 | 8.98%
CCOc1ccc(C(=O)N2CCCN(C(=O)c3ccc(OCC)cc3)CC2)cc1 | -69.3%
Cc1c(Cl)c(C(=O)Nc2nc3ccccc3n2CCN2CCCCC2)nn1C | -61.5%
Cc1cc(C)nc(SCc2ccc(C(=O)N/N=C/c3cccc(O)c3O)cc2)n1 | 10.8%
COc1ccc(-c2nc(-c3cccs3)c(-c3cccs3)[nH]2)cc1OC | 20.3%
COc1cc(C(CCN2CCCC2)c2c(OC)cc(OC)c3c(C)cc(=O)oc23)cc(OC)c1OC (stereo not shown) | -69%
O=C(COC(=O)c1ccc2ncsc2c1)Nc1cc([N+](=O)[O-])ccc1Cl | 7.27%
O=C(Oc1cccc2cccnc12)c1cccc(N2C(=O)C3C4CCC(C4)C3C2=O)c1 (stereo not shown) | 3.55%
CCN1C(=O)/C(=C\N2CCN(c3cccc(Cl)c3)CC2)SC1=S | 6.97%
COc1ccc(C(=O)Nc2nc3ccccc3[nH]2)cc1 | 20.6%
COCCNc1c2c(nc3c(-c4ccccc4)c(C)nn13)CCCC2 | 5.77%
O=C(c1cccc(C(F)(F)F)c1)N1CCCC1 | 8.42%
O=C(Nc1ncnc2sc3c(c12)CCCCC3)c1ccc(F)cc1 | 14.2%
O=[N+]([O-])c1ccc(OCC(O)CNCCNc2nccc(C(F)(F)F)n2)cc1 (stereo not shown) | -77.9%
CCCCNC(=O)c1cc2c(=O)n3cccc(C)c3nc2n(Cc2ccncc2)c1=N | -75.4%
Cc1sc(-c2ccccn2)nc1OC(=O)c1ccc(F)cc1F | 16.2%
